# In PubChem BioAssay (EPA / NIEHS):
# Activity calls are given as the source filed them. Rule for the calls: active = hit-call score of the fitted dose curve at least 0.9, where 1 is the maximum; inactive = score below 0.9.
# Read-out: HGF (gene 3082)
# Assay: LTEA_HepaRG_HGF: Life Technologies and Expression Analysis (LTEA) Assay for Hepatocyte Growth Facto (HGF) using HepaRG (AID 2283505)
# Settings: mRNA level, 48 h; actives raise or lower the signal
# How it was run: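 Gain or loss of HGF mRNA in human HepaRG liver cells after 48 h chemical exposure; eight concentrations up to 100 uM with 0.5% DMSO vehicle, quantified by TaqMan qRT-PCR.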
SMILES,outcome,AC50
COC(=O)CCCC(=O)OC,inactive,–
O=C(O)CN(CC(=O)O)CC(=O)O,inactive,–
CCc1nc(N)nc(N)c1-c1ccc(Cl)cc1,–,50 µM (active)
CC(C)c1cccc(C(C)C)c1NC(=O)NS(=O)(=O)c1cc(C(C)(C)O)co1,inactive,–
Oc1ccc(O)cc1,inactive,–
NC=O,inactive,–
CC(=O)S[C@H](C(=O)N[C@H]1Cc2ccccc2[C@H]2CCC[C@@H](C(=O)O)N2C1=O)C(C)C,inactive,–
CC(=O)CC(c1ccccc1)c1c(O)c2ccccc2oc1=O (stereo not given),inactive,–
NCCOCCOCCN,inactive,–
O=C(O)c1[nH]n(-c2ccc(S(=O)(=O)O)cc2)c(=O)c1N=Nc1ccc(S(=O)(=O)O)cc1,inactive,–
CCc1cc(C2=C(C(=O)O)N(c3ccccc3C(F)(F)F)S(=O)(=O)c3ccccc32)cc2c1OCO2,inactive,–
CCCCCCCCCC[N+](C)(C)[O-],inactive,–
CN(C)CCCN1c2ccccc2Sc2ccc(Cl)cc21,inactive,–
CSc1ccc(Oc2ccc(S(N)(=O)=O)cc2CN(C)C)cc1C,inactive,–
CCCCOC(=O)CCCCC(=O)OCCCC,inactive,–
COc1ccc(C(=O)Nc2nc3ccccc3c(NCc3ccccc3)c2C#N)cc1,inactive,–
CN(C)C(=O)NC1(c2ccccc2)CCN(CC[C@@]2(c3ccc(F)c(F)c3)CN(C(=O)c3ccccc3)CCO2)CC1,inactive,–
Cc1cc(Cc2ccc(N)c(C)c2)ccc1N,inactive,–
Cc1cc(SC2=C(O)C[C@@](CCc3ccc(N)cc3)(C(C)C)OC2=O)c(C(C)(C)C)cc1CO,inactive,–
CCCCCCC(C=O)=Cc1ccccc1,inactive,–
